This note sets out measurements from PubChem BioAssay AID1851 (National Center for Advancing Translational Sciences (NCATS), 2009).

Several values for one entry are separate records, joined by “and”; a condition that tells them apart may be missing. Equal values may be shown once. About 5,100 (32%) of roughly 16,000 compounds were called active. Not shown: some 25% with an inconclusive outcome. Some of the results follow. Unmarked numbers belong to inactive results. The call rests on the fitted dose curve; in most records, active means well fitted curve in the direction sought with a large enough effect; inconclusive means small, poorly fitted or top-dose-only effect, or effect the other way; inactive means no such curve, though single readings can be large or run the other way.
On the % scale 0 is the no-effect control and ±100 the full control effect.

In this test the target is Cytochrome P450 3A4 (Homo sapiens) (UniProt P08684). As to the kind of experiment: Cytochrome panel assay with activity outcomes. The note with it: recombinant CYP, pro-luciferin dealkylation, luminescence, p450-cyp3a4; series mostly up to 57.1 µM; activity, negative = inhibition: at the top concentration.
Chain of Cytochrome P450 3A4 (Homo sapiens) (P08684 whole entry, looked up): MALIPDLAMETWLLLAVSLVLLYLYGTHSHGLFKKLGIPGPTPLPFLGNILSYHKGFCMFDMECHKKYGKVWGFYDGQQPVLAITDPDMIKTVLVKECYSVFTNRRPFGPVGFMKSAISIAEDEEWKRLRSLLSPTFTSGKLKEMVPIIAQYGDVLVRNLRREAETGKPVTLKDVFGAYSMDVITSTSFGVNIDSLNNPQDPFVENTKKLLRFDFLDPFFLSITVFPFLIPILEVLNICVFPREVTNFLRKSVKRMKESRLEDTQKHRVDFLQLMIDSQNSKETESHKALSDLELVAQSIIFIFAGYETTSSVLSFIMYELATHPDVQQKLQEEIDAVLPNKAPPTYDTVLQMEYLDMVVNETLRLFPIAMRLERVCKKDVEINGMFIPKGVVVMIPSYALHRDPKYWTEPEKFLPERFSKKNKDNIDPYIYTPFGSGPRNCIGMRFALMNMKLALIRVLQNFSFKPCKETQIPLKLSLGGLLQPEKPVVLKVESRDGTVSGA
Turning to `c1c[nH]c(CN2CCOCC2)n1`, the “activity, negative = inhibition” value was -23.7% [at 11.4 µM].

As to `O=C(N/N=C/c1ccco1)c1ccccn1`, the “activity, negative = inhibition” value was -1.69%.

In general, AC50 refers to the concentration giving half of the maximal activity seen. With `COc1cccc(Cn2c(=O)c(-c3cccc(C#N)c3)nc3cnc(OC)nc32)c1`, the AC50 is 3.16 µM (active).

Turning to `COc1ccc(COC2OC[C@]3(C)[C@H]4C5=C(CN3C(=O)OC(C)(C)C)[C@H](C)C(CO)C(CO)C5CC[C@@H]24)cc1` (stereo partly drawn), the AC50 was 7.94 µM (active).

As to `CCOc1ccc(OCc2ccc(C(=O)NCc3cccnc3)o2)cc1`, the AC50 was 2.82 µM (active).

In the case of `O=C(CSCc1ccccc1Cl)NN1C(=O)c2ccccc2C1=O`, the AC50 was 14.1 µM (active).

Turning to `CC(C)(C)c1cc(/C=C(\C#N)C(N)=S)cc(C(C)(C)C)c1O`, the AC50 is 3.98 µM (active).

On to `CC(C)(C)c1ccc(OCC(=O)NNC(=O)Cc2cccs2)cc1`, for which the AC50 was 3.98 µM (active).

Consider `OC[C@H]1O[C@H](n2cnc3c(NC4CCCC4)nc(Cl)nc32)[C@@H](O)[C@@H]1O`, for which the “activity, negative = inhibition” value was 1.81%.

On to `O=C(O)c1ccccc1NCn1c(=S)sc2ccccc21`, for which the activity, negative = inhibition was -19.2% [at 11.4 µM].

For `C/C(=N/NC(=O)Cc1cccn1C)c1ccccc1`, the “activity, negative = inhibition” value is -28.1%.

As to `Nc1ncnc2c1ncn2[C@H]1O[C@@H](C(=O)O)[C@@H](O)[C@H]1O`, the activity, negative = inhibition is 0.186% [at 11.4 µM].

On to `O=C(O)c1ccc(Nc2ccnc3cc(Cl)ccc23)cc1O`, for which the activity, negative = inhibition was -7.77% [at 11.4 µM].

Regarding `COc1cccc(CN2CCN(Cc3cc(OC)c(OC)cc3[N+](=O)[O-])CC2)c1`, the activity, negative = inhibition is -15.7% [at 2.29 µM].

`Nc1nc(-c2cccc([N+](=O)[O-])c2)cc(-c2cc(-c3cccc([N+](=O)[O-])c3)nc(N)n2)n1`: the activity, negative = inhibition is -1.01% [at 11.4 µM].

With `Cc1cc(N)c2ccccc2[n+]1CCCCCCCCCCCCCC[n+]1c(C)cc(N)c2ccccc21`, the AC50 was 10 µM (active).

As for `CN(C)C(=O)c1ccc(-c2nccc(NCc3cccnc3)n2)cc1`, the AC50 was 15.8 µM (active).

Consider `CCOC(=S)SCC(=O)O`, for which the activity, negative = inhibition is -14.7% [at 11.4 µM].

Consider `O=S(=O)(N/N=C\c1cccn1-c1ccccc1)c1ccc2ccccc2c1`, for which the AC50 was 7.08 µM (active).

Take `Cc1ccc(C(=O)C(OC(=O)CCC(=O)Nc2cccc(C)c2)c2ccccc2)cc1` (stereo not drawn): the AC50 is 25.1 µM (active).

Take `COc1ccc(C=O)cc1COc1ccc(C)cc1[N+](=O)[O-]`: the “activity, negative = inhibition” value is 9.27%.

For `COc1ccc2[nH]cc(CCNc3ncncc3-c3ccccc3C)c2c1`, the AC50 is 0.316 µM (active).

For `COc1cc(C(=O)NCCC(=O)NCc2ccc3c(c2)OCO3)cc(OC)c1OC`, the AC50 is 0.447 µM (active).

In the case of `CCOC(=O)Cn1c(=O)oc2cc(S(=O)(=O)NCCc3ccc(OCC)c(OCC)c3)ccc21`, the AC50 is 12.6 µM (active).

As for `CCOC(=O)C(NC(C)=O)C(=O)O` (stereo not drawn), the “activity, negative = inhibition” value is 1.64%.

Consider `CCCCn1c(SCC(N)=O)nc2ccc(N3CCOCC3)cc2c1=O`, for which the concentration at half-maximal activity (AC50) is 10 µM (active).

In the case of `COc1ccc(CNc2ncnc3ccc(-c4cccc(C#N)c4)cc23)c(OC)c1`, the AC50 is 1.58 µM (active).

Consider `CC(C)Oc1ccc(C2CC(=O)NC3=C2C(=O)CCC3)cc1` (stereo not drawn), for which the “activity, negative = inhibition” value was -29.8%.

Consider `Cc1ccnc(NC(=O)c2cccc(NC(=O)COc3ccccc3)c2)c1`, for which the activity, negative = inhibition was -4.8% [at 2.29 µM].

Regarding `COCCn1c(=O)c(-c2cccc(C#N)c2)nc2cnc(N(C)C)nc21`, the “activity, negative = inhibition” value is -19.3%.

With `COc1cccc(NC(=O)c2oc3ccccc3c2NC(=O)c2ccc3c(c2)OCO3)c1`, the AC50 is 1.78 µM (active).

On to `CCCCCCCCCCCCCCCC(=O)NC(C)C`, for which the “activity, negative = inhibition” value is -13.2%.

Consider `COc1ccc(S(=O)(=O)Nc2ccc(S(=O)(=O)N3CCCCC3)cc2)cc1C`, for which the activity, negative = inhibition is -19.1% [at 2.29 µM].

For the compound `COC(=O)[C@@]1(Cc2ccccc2)[C@H]2c3cc(C(=O)N4CCCC4)n(Cc4cccc5ccccc45)c3C[C@H]2CN1C(=O)c1ccccc1`, the AC50 is 1.58 µM (active).

As for `O=C(Nc1ccccc1Cl)c1ccn[nH]1`, the “activity, negative = inhibition” value was 11.2%.

On to `CCOC(=O)c1nc2sc(C)c(C)c2c(=O)[nH]1`, for which the “activity, negative = inhibition” value is -5.37%.

Regarding `O=C(CSc1ccc(Cl)cc1)Nc1cccc(NC(=O)c2ccco2)c1`, the activity, negative = inhibition was -17.5% [at 11.4 µM].

As for `CC(=O)c1cnc2c(C(=O)O)cnn2c1C`, the AC50 entry was “inactive”.

Regarding `COc1ccc2[nH]cc(CCNc3ccnc(-c4ccoc4)n3)c2c1`, the concentration at half-maximal activity (AC50) was 3.16 µM (active).

Regarding `CN(C)S(=O)(=O)c1nc(Cl)c2[nH]cnc2n1`, the activity, negative = inhibition is -5.34% [at 11.4 µM].

As for `CC(=O)c1c(O)cc(=O)n(-c2ccccc2)c1-c1ccc(C)cc1`, the “activity, negative = inhibition” value is -6.63%.

For the compound `Cc1ccccc1-c1nccc(-n2ccnc2)n1`, the AC50 is 1 µM (active).

As for `CCOc1cc(CNCCc2ccc(S(N)(=O)=O)cc2)cc(Cl)c1OCc1ccccc1`, the concentration at half-maximal activity (AC50) was 0.447 µM (active).

With `CC(=O)OC[C@@H]1O[C@@H](O/N=C2/C[C@@H](O)[C@@H](O)[C@@H]3[C@@H]4C(=O)N(Cc5ccccc5)C(=O)[C@H]4CC[C@H]23)[C@H](OC(C)=O)[C@H](OC(C)=O)[C@@H]1OC(C)=O`, the activity, negative = inhibition is -25% [at 11.4 µM].

As to `CCC(=O)NNC(=O)CCC(=O)Nc1ccccc1`, the “activity, negative = inhibition” value is 0.807%.

For the compound `O=C(CCN1CCCCC1)N1CCc2c([nH]c3ccccc23)[C@H]1c1cccnc1`, the activity, negative = inhibition was -11.2% [at 11.4 µM].

Turning to `O=C(O)[C@H]1CCCNC1`, the “activity, negative = inhibition” value is -8.58%.

On to `CCCN1CC=C2C(C#N)=C(N)C(C#N)(C#N)C(c3cc(OC)ccc3OC)C2C1` (stereo not drawn), for which the AC50 was 2 µM (active).

As to `Nc1nc(N)[n+]([O-])c(N)c1NCO`, the activity, negative = inhibition is -2.59% [at 11.4 µM].

Turning to `COC(=O)C/C=C\[C@@H](C)[C@@H](/C=N\O[C@@H](C)c1cn([C@H](CO)Cc2ccccc2)nn1)NS(=O)(=O)c1ccc(C)cc1`, the concentration at half-maximal activity (AC50) was 3.98 µM (active) and 2 µM (active).

For `Cn1ncc2c(Cl)ncnc21`, the “activity, negative = inhibition” value is -9.04% [at 11.4 µM].

Take `O=[N+]([O-])c1ccc2c(c1)Cc1cc(N=Cc3ccc4c(c3)OCO4)ccc1-2`: the activity, negative = inhibition is -16.1% [at 11.4 µM].

In the case of `CC1CCN(C(=O)C2CCN(S(=O)(=O)c3cccc4nonc34)CC2)CC1`, the “activity, negative = inhibition” value was -12%.

As to `O=C(c1ccc2c(c1)N(Cc1ccccc1)C(=O)CS2)N1CCOCC1`, the AC50 result was “inactive”.

With `CC(C)(C)N1C(=O)[C@@H]2[C@H]3C(=CC[C@H]2C1=O)C(=O)[C@H]1O[C@H]1[C@H]3O`, the activity, negative = inhibition was -4.13% [at 11.4 µM].

Consider `Cc1cc(C(=O)OCC(=O)NCCCN2CCCC2=O)c2ccccc2n1`, for which the “activity, negative = inhibition” value is -5.65% [at 2.29 µM].

Take `Cc1ccc(OCC(=O)N/N=C\c2c(C)n(C)c3ccccc23)c([N+](=O)[O-])c1`: the concentration at half-maximal activity (AC50) was 7.08 µM (active).

As for `COc1cccc(-c2ccc3ncnc(NCCNC(C)=O)c3c2)c1`, the AC50 is 15.8 µM (active).

Take `COC(=O)[C@@]1(Cc2ccc(OC)cc2)[C@@H]2[C@@H](CC(=O)[C@H]2CC(=O)C(=O)N(C)C)CN1C(=O)c1ccccc1`: the AC50 was 1 µM (active).

Turning to `CN1CCc2c(c3c(n2C)CCN(C)[C@H]3c2ccccc2F)[C@@H]1c1ccccc1F`, the AC50 was 7.94 µM (active).

In the case of `Cc1ccc(OCC(=O)Nc2ccccc2N2CCOCC2)c(C)c1`, the AC50 was 14.1 µM (active).

Consider `O=C1c2ccccc2NC(c2ccc(Cl)cc2Cl)N1O` (stereo not drawn), for which the “activity, negative = inhibition” value is -28.7%.

Consider `COC(=O)C[C@@H]1O[C@H]1[C@H](C)[C@@H](OC)C(C)C`, for which the AC50 was 3.98 µM (active).

For the compound `O=C(NCCCc1ccccc1)c1cccs1`, the “activity, negative = inhibition” value is -26.4%.

In the case of `NOCC(=O)O`, the “activity, negative = inhibition” value is 4.96%.

As for `COC(=O)c1cc(NC(=O)N2c3ccccc3Sc3ccccc32)cc(C(=O)OC)c1`, the AC50 is 7.94 µM (active).

With `COc1ccc(-c2nc3cnc(N(C)C)nc3n(CCc3ccccc3)c2=O)cc1`, the “activity, negative = inhibition” value was -16.1%.

As for `Nc1ncnc2c1ncn2CCCCC(=O)O`, the activity, negative = inhibition is -8.48% [at 11.4 µM].

Consider `CN(C)CCNC(=S)Nc1cccc(Cl)c1`, for which the “activity, negative = inhibition” value is 21.6%.

As to `O=C(O)C1CCCCC1C(=O)Nc1cc(Cl)ccc1Cl` (stereo not drawn), the “activity, negative = inhibition” value is 16%.

Consider `CC(C)OC(=O)c1cccc(C(=O)Oc2ccc(Br)cc2)n1`, for which the “activity, negative = inhibition” value is 3%.

On to `CC(C)NC[C@H](O)COc1cccc2ccccc12`, for which the “activity, negative = inhibition” value is 3.12%.

In the case of `CCc1cc2c(nc1CC)CCN(CC/C(C)=N/O[C@@H](C)c1cn([C@@H]3COC[C@@H]3O)nn1)C2`, the activity, negative = inhibition was -5.44% [at 11.4 µM].

Regarding `O=c1c(-c2ccc(F)cc2)nc2cnc(N3CCNCC3)nc2n1C1CC1`, the AC50 is 15.8 µM (active).

For the compound `CN1CCN(c2ccnc(-c3cccc(NS(C)(=O)=O)c3)n2)CC1`, the half-maximal activity concentration (AC50) was 25.1 µM (active).

As for `Cc1cc(C)c2c(N)c3ccccc3nc2n1`, the “activity, negative = inhibition” value was -24.9%.

Turning to `CCCOc1ccc(/C=C/C(=O)Nc2ccc([N+](=O)[O-])cc2C)cc1`, the activity, negative = inhibition was 2.56% [at 11.4 µM].

As for `CNc1cnn(-c2ccccc2)c(=O)c1Cl`, the “activity, negative = inhibition” value was 6.78%.

`O=C(COC(=O)c1cnccn1)NCc1ccccc1`: the activity, negative = inhibition is -20.5% [at 11.4 µM].

For `Cc1ccc(C(=N)c2ccccc2Cc2cccc3ccccc23)c2ccccc12`, the AC50 is 3.98 µM (active).

`Cc1nnc(NC(=O)CCC(=O)NCc2cccs2)s1`: the “activity, negative = inhibition” value was -18.9%.

In the case of `OC[C@@H]1O[C@@H](N2CCN([C@@H]3O[C@@H](CO)[C@@H](O)[C@H](O)[C@H]3O)CC2)[C@@H](O)[C@H](O)[C@H]1O`, the activity, negative = inhibition is 2.3% [at 11.4 µM].

Consider `CCC/C=C(\CCC)C(NS(=O)(=O)c1cccs1)c1ccc(C(=O)OC)cc1` (stereo not drawn), for which the AC50 is 3.16 µM (active).

`C[C@H]1CC[C@H]2C(=O)N[C@H](Cc3ccccc3)C(=O)N2[C@@H]1c1ccccc1`: the AC50 was 2.51 µM (active).

Take `O=C(O)c1cc(S(=O)(=O)NCC2CCCO2)ccc1Cl` (stereo not drawn): the “activity, negative = inhibition” value was 9.58%.

For `Cc1ccc(Cn2nnc3c(=O)[nH]c(C4CCN(C(=O)Cc5cccs5)CC4)nc32)cc1`, the AC50 was 4.47 µM (active).

With `O=C(O)C[C@H](Cc1ccc2c(c1)OCO2)C(=O)O`, the activity, negative = inhibition is -6.76% [at 11.4 µM].

As for `COc1cc(OC)c2c(c1)C(=O)c1cc(OC)cc(OC)c1C2=O`, the AC50 is 3.55 µM (active).

In the case of `CC(=O)OC[C@H]1O[C@@H](O/N=C(\C)CCC(=O)OC[C@@H]2O[C@H](C#Cc3ccccc3)C=C[C@@H]2Oc2ccc(C)cc2)[C@H](OC(C)=O)[C@@H](OC(C)=O)[C@H]1OC(C)=O`, the AC50 is 3.16 µM (active).

Turning to `COc1ccccc1-c1cncnc1NCc1cnc(C)cn1`, the concentration at half-maximal activity (AC50) was 1.26 µM (active).

On to `CN(CCc1ccc(Cl)c(Cl)c1)CCN1CCCCCC1`, for which the AC50 was 10 µM (active).

In the case of `C=CCNC(=O)/C(=C\C=C\c1ccccc1)NC(=O)c1ccc(OCCCC)cc1`, the AC50 is 8.91 µM (active).

Take `CC(C)=CCc1c(C)nc2ccccc2c1C(=O)O`: the “activity, negative = inhibition” value is 3.07%.
